Assay results as given in ChEMBL document CHEMBL3988442, “University of Dundee, Small-Polar-MMV Screening Library” (2021).

Biological target: AMP-activated protein kinase, AMPK (Homo sapiens) (UniProt P54646+O43741+P54619+Q9UGJ0+Q9Y478+Q13131+Q9UGI9)
Assay: AMP-dependent Kinase enzyme assay. An in vitro enzyme assay that detects ADP turnover that is directly proportional to AMPK activity. This uses naive AMPK that is activated during the assay with MK-8722
Format: functional
Set-up: scale not given: direction of the effect not stated beside the values
Conditions: 30 µM

Row | SMILES | Percent Effect [%]
1 | CN1CCN(C)C(CNc2c(C#N)cnc3ccc(Cl)cc23)C1 (stereo not given) | 8.02
2 | O=C(NC1CC1)c1cnc2n1CCCC2 | -4.04
3 | CN(C)C(=O)c1cncnc1-c1ccc(CNC(=O)C2CCCO2)cc1 (stereo not given) | -0.401
4 | CCC(NCCn1cc(C)cn1)C(=O)Nc1cc(C)on1 (stereo not given) | -6.29
5 | O=C(NCc1cccnc1-n1cncn1)c1cc(Cl)ccn1 | -11.1
6 | CC(=O)N1CC(C(=O)NC(C)c2cnn(C)c2C)C1 (stereo not given) | 8.59
7 | Cc1cc(N2CCC(n3cc(CN4CCNCC4)nn3)CC2)ccn1 | -7.65
8 | Cn1cc(CN2CCS(=O)(=O)C(C)(C)C2)cn1 | 5.13
9 | CSc1ncccc1C(=O)NC(C)c1cccc(N2CCOC2=O)c1 (stereo not given) | -0.0368
10 | O=C(NCC1CCOC1)c1cc(-c2ccccc2Cl)[nH]n1 (stereo not given) | 2.35
11 | CC(NC(=O)N1CCCCCC1)c1ccc(S(N)(=O)=O)cc1 (stereo not given) | 5.75
12 | CC1CN(c2ncnc3sccc23)CCN1c1nccs1 (stereo not given) | 16.9
13 | CNC(=O)N1CCOCC1c1c(C)nn(C)c1C (stereo not given) | -2.45
14 | O=C(NCc1nc[nH]n1)c1cc(COc2cccc(C(F)(F)F)c2)[nH]n1 | -6.06
15 | CC(OCC1CC1)C(=O)NCCC(=O)Nc1ccccn1 (stereo not given) | 12.4
16 | CC(C)c1nnc2n1CCN(Cc1cc(Cl)c3c(c1)OCO3)C2 | 8.76
17 | Cc1nc(O)cc(CN2C[C@H](NS(=O)(=O)N(C)C)[C@@H](C3CC3)C2)n1 | -5.32
18 | Cc1nn(C)cc1C(=O)N1CCC(C(=O)c2nc3ccccc3s2)CC1 | 20.7
19 | Cc1ccc(C(=O)NC2CCCN(S(C)(=O)=O)C2)c(=O)[nH]1 (stereo not given) | -0.668
20 | COc1ccc(OCCNC(=O)CN(C)Cc2nnc(C)n2C)cc1 | 7.86

Row | SMILES | Percent Effect [%]
21 | CCN(CC)C1CCN(c2ncnc3c2CCN(C(=O)C2CC2)C3)C1 (stereo not given) | -3.94
22 | CC(C)[C@]1(O)CN(C(=O)C2(Cn3cccn3)CC2)C[C@H]1C | -3.27
23 | CC(C)(C)c1cn2c(n1)C(CNCc1cnn3ccccc13)CCC2 (stereo not given) | -1.22
24 | CN(Cc1cc(Cl)c2c(c1)OCO2)Cc1cscn1 | -12.9
25 | CCCn1cc(-c2cc(C(=O)N(C)C)c3ccc(C)cc3n2)cn1 | 11.6
26 | O=C1NCC(C(=O)NCc2ccccc2CN2CCOCC2)N1 (stereo not given) | -5.09
27 | Cc1nc(NCc2cccnc2)cc(C2COCCN2)n1 (stereo not given) | 3.04
28 | Cc1[nH]c2c(C)ccc(C)c2c1CC(=O)NC1CCCNC1=O (stereo not given) | 6.1
29 | NS(=O)(=O)c1ccc(NCc2ccco2)c2ncccc12 | -2.08
30 | CCCC1COCCN1Cc1ccc(C(=O)O)cc1 (stereo not given) | -3.74
31 | CN(C)c1nc2c(c(=O)[nH]1)Cc1ccccc1OC2 | 2.09
32 | CN(Cc1csc(-c2cccs2)n1)Cc1ncccc1C(=O)O | -1.78
33 | CCCOc1cccc(OCc2ccon2)c1 | 4.13
34 | CC(C)C(C(=O)O)c1cccc(Cl)c1 (stereo not given) | -3.52
35 | Cn1cccc1CN(C(=O)Cc1cccs1)C1CC1 | -4.04
36 | Cc1ccc(C(=O)N(C)CC(=O)N2CCCC2)c(C)c1 | -2.76
37 | CCC(C)(CC(=O)OC)NCc1noc(C)n1 (stereo not given) | 1.21
38 | O=C(CCn1cncn1)NCCOc1cccc(Cl)c1 | -7.83
39 | Cc1cc(F)ccc1N1CCCC(NC(=O)CCc2ccncc2)C1 (stereo not given) | 14.9
40 | Cc1noc(C)c1C(=O)N[C@@H]1CCC[C@@H](Oc2ccccc2)[C@@H]1O | 19.1
